Screens deposited in PubChem by National Center for Advancing Translational Sciences (NCATS).
The sample as a whole holds a higher share of hits than the screen did.
TbPYK inhibitor – qHTS of Trypanosoma Brucei Inhibitors. Potency, µM (highest dose often 76.8 µM), most hits filed as inhibitors. TbPYK enzyme, Kinase-Glo Plus ATP luminescence, 45 min. 410,000 compounds, 0.12% hits; also: nearly all actives have a fitted effect of over 50% in size
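Screened from lowest to highest concentration, compounds were pinned into TbPYK/substrate mixtures, and ADP (130 uM final) was added. Plates sat at room temperature for 45 min prior to Kinase-Glo Plus detection by luminescence.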
Shiga inhibitor – A qHTS for Small Molecule Inhibitors of Shiga Toxin | 290,000 compounds, 9.2% hits | inhibition, % at 38.7 µM | Vero cells, Shiga toxin protein synthesis inhibition reporter; in the data active = inhibition mostly above about 28%, no sharp cut-off; inactive = mostly below about 43%
Giardia FBPA inh – qHTS Assay for Inhibitors of Fructose-1,6-bisphosphate Aldolase from Giardia Lamblia | Potency, µM (highest dose often 59.6 µM), hits mostly inhibitors | A8B2U2 | AID 2451, 2010 | purified Giardia FBPA | 290,000 compounds, 0.71% hits; also: nearly all actives have a fitted effect of over 55% in size
Target sequence (A8B2U2 whole entry, looked up): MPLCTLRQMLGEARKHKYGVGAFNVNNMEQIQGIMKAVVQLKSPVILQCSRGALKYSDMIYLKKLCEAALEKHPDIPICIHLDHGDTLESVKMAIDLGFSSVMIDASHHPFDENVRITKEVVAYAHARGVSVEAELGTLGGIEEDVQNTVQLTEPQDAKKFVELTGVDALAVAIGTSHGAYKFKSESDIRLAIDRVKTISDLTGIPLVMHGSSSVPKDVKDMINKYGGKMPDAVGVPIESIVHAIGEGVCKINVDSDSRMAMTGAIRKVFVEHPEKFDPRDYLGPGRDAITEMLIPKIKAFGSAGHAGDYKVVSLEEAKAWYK
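Giardia FBPA (40 nM reagent) was preincubated 10 min at RT with compound (up to 57.5 uM final), then substrate plus GAPDH/TPI/NAD/arsenate coupling system with diaphorase/resazurin was added; resorufin fluorescence (525/598 nm) was read after 20 min.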
LmPK inhibitor – qHTS Assay for Inhibitors of Leishmania Mexicana Pyruvate Kinase (LmPK); Q27686; purified LmPK, Kinase-Glo ATP luminescence, 1 h; Potency, µM (doses to about 57.5 µM), most hits filed as inhibitors; 290,000 compounds, 0.37% hits; AID 1721, 2009
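Purified LmPK (0.1 nM) converted ADP (0.1 mM) to ATP with PEP (0.5 mM) in imidazole buffer pH 7.2 with KCl and MgCl2, 1 h at room temperature. ATP was read by Kinase-Glo luminescence; data normalized to uninhibited and no-enzyme controls.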
RE007 growth inh – qHTS Assay for Inhibitors of the HIV-1 protein Vpr; S. pombe RE007 Vpr strain, BacTiter-Glo ATP luminescence, 24 h; Potency, µM (highest dose often 92.2 µM), usual class: inhibitors; 360,000 compounds, 0.21% hits; AID 651644, 2012; active = well fitted falling curve with a large enough effect; inconclusive = small, poorly fitted or top-dose-only effect; inactive = no such curve, though single readings can be large or run the other way; also: nearly all actives have a fitted effect of over 50% in size
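Fission yeast RE007 carrying one integrated HIV-1 vpr copy, seeded at OD 0.01 in PMG+AL medium with 23 nL pinned compound. Grown 24 h at 30 degrees; viability read by BacTiter-Glo luminescence after 5 min.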
CHX counter – Cycloheximide Counterscreen for Small Molecule Inhibitors of Shiga Toxin. cell reporter, cycloheximide protein synthesis inhibition counterscreen. max response, %. 300,000 compounds, 12% hits; in the data active = max response mostly above about 13%, no sharp cut-off; inactive = mostly below about 14%; also: read at 38.3 µM for the half of the compounds with a filed dose
Numbers stand for hits; . = inactive; ? = inconclusive; / = no result shown; [ ] = another dose, or the depositor's remark. Unless noted, calls follow the shape of the dose curve; as a rule, active = well fitted curve in the direction sought with a large enough effect; inconclusive = small, poorly fitted or top-dose-only effect, or another doubt; inactive = no such curve, though single readings can be large; an effect the other way counts as inactive or inconclusive.

SMILES	TbPYK inhibitor	Shiga inhibitor	Giardia FBPA inh	LmPK inhibitor	RE007 growth inh	CHX counter
CCc1c(C)nc2cc(-c3ccc(Cl)cc3)[nH]n2c1=O	.	35	.	.	.	35
CCN(C(=O)Cn1c(=O)n(CCCS(=O)(=O)C2CCCCC2)c(=O)c2ccccc21)c1cccc(C)c1	.	/	/	/	/	/
COc1ccc(CCNC2=NCCS2)cc1	.	.	.	.	.	.
CNc1nc(-c2c[nH]c3ccccc23)cs1	.	.	.	.	.	.
CCOC(=O)c1sc(NC(=O)c2ccc3ncsc3c2)nc1C	.	73	.	.	.	25
Brc1ccc(-n2cc(-c3ccccc3)c3c(NN4CCOCC4)ncnc32)cc1	.	.	.	.	.	.
CC(=NCCCN(C)C)C1=C(O)c2ccccc2C1=O	.	.	.	.	.	.
Cc1oc(=O)c(NC(=O)c2cccc(Cl)c2)cc1C(=O)c1ccccc1	?	68	.	.	14µM	31
O=C(NCCN1CCOCC1)c1ccc(NC(=O)c2ccc(Br)o2)cc1	.	/	/	/	.	/
COc1cccc(/C=C(\C#N)c2nc3ccc(C)cc3[nH]2)c1OCC(=O)O	.	40	.	.	.	27
Cc1c(C(=O)Nc2ccccc2)cnn1-c1ccccc1	.	/	/	/	.	/
O=C(c1cccn2c(=O)c3cc(Cl)ccc3nc12)N1CCN(c2ccccc2F)CC1	.	/	/	/	/	/
O=C(COc1ccc(/C=N/NC(=O)c2cc3ccccc3o2)cc1Cl)Nc1ccccc1	.	62	.	.	.	47
Cc1ccc([C@H]2N[C@]3(CCCN(Cc4ccc(F)cc4)C3=O)[C@H]3C(=O)N(C)C(=O)[C@@H]23)cc1	.	/	/	/	.	/
O=C(CSc1ncnc2ccccc12)c1ccc2c(c1)OCCO2	.	185.4	.	.	.	45.9
O=C(NC1CCCCC1)C(C1CC1)n1c(=O)c(-c2cc3ccccc3[nH]2)nc2ccccc21 (configuration not stated)	/	/	/	/	.	/
O=C1C=CC2=C3c4cc(O)c(O)cc4CC3(O)COC2=C1O (configuration not stated)	?	/	11.2µM	/	.	/
O=C(CN(C(=O)c1csnn1)c1ccc(F)c(Cl)c1)NC1CCCCC1	.	.	/	.	.	30
O=C1c2ccccc2-c2nc3ccccc3nc21	.	.	.	?	?	29
O=C(c1ccco1)N1CCN(c2ncnc3c2cnn3-c2ccccc2)CC1	.	.	.	.	?	25.2
CCCCn1c(O)c(C(C)=NCCc2c[nH]c3ccccc23)c(=O)[nH]c1=O	.	.	.	.	.	.
O=C(c1ccc(Br)s1)N(Cc1cccnc1)c1nc2ccc(F)cc2s1	.	/	/	/	/	/
CCn1c(SCC(=O)Nc2ccc(F)cc2)nnc1C1CC1	.	.	.	.	.	19
O=C(CSCc1ccc(Cl)cc1)Nc1ccc2c(c1)OCCO2	.	96	.	.	.	.
CCC(=O)Oc1ccc(C(=O)Nc2ccc([N+](=O)[O-])cc2)cc1	.	102	.	.	.	40
SMILES	TbPYK inhibitor	Shiga inhibitor	Giardia FBPA inh	LmPK inhibitor	RE007 growth inh	CHX counter
Fc1ccccc1CSc1ccc(-c2ccco2)nn1	.	120	.	.	.	50
Cc1cc(N2CCOCC2)ccc1/C=C1\NC(=O)N(CC(=O)Nc2ccc(F)cc2)C1=O	.	90.6	.	.	.	22.7
CC(=O)c1sc(N/N=C/c2cccc([N+](=O)[O-])c2)nc1C	.	.	.	.	.	.
CC(Cc1cccs1)NC(=O)Nc1ccc(Cl)c(Cl)c1 (configuration not stated)	.	59	.	.	.	45
CCC(=O)Nc1c(C)nn(-c2ccc(C)c(C)c2)c1C	.	65.2	.	.	.	21.9
COc1ccc(-c2cc(C(=O)N3CCN(C(c4ccccc4)c4ccccc4)CC3)no2)cc1OC	.	.	.	.	.	.
O=C(/C=C\N1CCOCC1)c1ccc(Br)cc1	.	33.9	.	.	.	26.7
Cc1noc(C)c1COC(=O)C1CCN(S(=O)(=O)c2ccc(F)cc2)CC1	.	/	/	/	.	/
CCN(CC)S(=O)(=O)c1ccc(C(=O)OCC(=O)Nc2ccc(-c3nc4ccc(C)cc4s3)cc2)cc1	.	115	.	.	.	74
C=CCNc1nc(Cl)nc(Nc2ccccc2)n1	.	40	.	.	.	22
O=C(Nc1ccc(C2CC2(Cl)Cl)cc1)c1ccccc1Br (configuration not stated)	.	56.6	.	.	.	44.6
O=C(CN1CCN(C(=O)CN2C(=O)NC3(CCCC3)C2=O)CC1)Nc1cccc(F)c1	.	/	/	/	.	/
CCOc1ccc(NC(=O)c2cccc(NC(=O)c3ccccc3)c2)cc1	.	53	.	.	.	17
S=C(NCc1ccco1)Nc1ccc(Cl)cc1	.	.	.	.	.	15
Cc1ccccc1-c1nnc(-c2ccccc2C)o1	.	42	.	.	.	23
N/C(Cc1ccc(Cl)c(Cl)c1)=N\OC(=O)c1cccs1	.	.	.	.	.	.
NC(=O)Nc1cc(-c2cccc(F)c2)sc1C(=O)N[C@H]1CCCNC1	.	/	/	/	/	/
O=C(O)CCN1C(=O)/C(=C/c2ccc(-c3nc4ccccc4s3)o2)SC1=S	.	.	.	.	.	.
Cc1nn(-c2ccccc2)c(Cl)c1CN(C(=O)CCl)c1cccc2ccccc12	.	.	.	.	.	12
CCN=c1scc(-c2ccco2)n1/N=C/c1ccc(OC)c(O)c1	.	139	.	.	.	54
CCN(CC)CCCNC1=C(Cl)C(=O)c2ccccc2C1=O	.	.	.	.	?	.
O=C(Cc1ccccc1)Nc1ccc(NC(=O)c2ccco2)cc1Cl	.	.	.	.	.	.
COc1c(C)cccc1C(=O)Nc1ccc(CN2CCOCC2)cc1	.	44	.	.	.	47
